Results on eight molecules are retold here after PubChem BioAssay (NCATS).

Test [1] in a line: qHTS for Inhibitors of the Functional Ribonucleoprotein Complex (vRNP) of Lassa (LASV) Arenavirus: LASV Primary Screen - GLuc reporter signal (AID 1347082; calls by dose curve; tested in HEK293 reporter line; note: nearly all actives have a fitted effect of over 60% in size; note: potency is the fitted concentration of half-maximal effect; for activity change, negative = inhibition: % is set by controls: 0 for no effect and ±100 for the full control effect). A general note: qHTS replaces the single test concentration by a dilution series.
The nature of test [2]: qHTS for Inhibitors of the Functional Ribonucleoprotein Complex (vRNP) of Lassa (LASV) Arenavirus: Viability assay - alamar blue signal for LASV Primary Screen (AID 1347083; calls by dose curve; tested in HEK293 reporter line; note: nearly all actives have a fitted effect of over 80% in size; note: potency is the fitted concentration of half-maximal effect).
The nature of test [3]: qHTS for Inhibitors of the Functional Ribonucleoprotein Complex (vRNP) of Lymphocytic Choriomeningitis Arenaviruses (LCMV): Viability assay - alamar blue signal for LCMV Primary Screen (AID 1347085; calls by dose curve; tested in HEK293 reporter line; note: nearly all actives have a fitted effect of over 80% in size; note: potency is the fitted concentration of half-maximal effect).
Test [4] is described as follows: Primary qHTS to identify inhibitors of SARS-CoV-2 cell entry (AID 1645846). Note: nearly all actives have a fitted effect of over 45% in size. Note: potency is the fitted concentration of half-maximal effect. The following applies: activity change, negative = inhibition: at 57.1 µM (top of the series) unless noted. In a few lines:
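Entry measured by luciferase signal 48 h after adding SARS-CoV-2-S pseudotyped MLV particles to HEK293-ACE2 cells preincubated 1 h with compounds. Normalisation: bald particles and spike particles.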

In test [5] the target is Ubiquitin carboxyl-terminal hydrolase 1 (Homo sapiens) (UniProt O94782). Put plainly: Inhibitors of USP1/UAF1: Pilot qHTS (AID 504865; active = well fitted curve in the direction sought with a large enough effect; an effect the other way counts as inactive or inconclusive; note: potency is the fitted concentration of half-maximal effect; nearly all actives have a fitted effect of over 35% in size). In a few lines:
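Deubiquitinase activity followed as kinetic rhodamine fluorescence release from 150 nM Ub-Rho. 1 nM USP1/UAF1 with compound, after 15 min room-temperature preincubation, in HEPES pH 7.8 buffer containing TCEP, EDTA, BSA and Tween-20.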

Test [6] in a line: S16 Schwann cell PMP22 intronic element beta-lactamase assay (AID 624044). Note: potency is the fitted concentration of half-maximal effect; nearly all actives have a fitted effect of over 15% in size. In a few lines:
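Rat S16 Schwann cells with beta-Lac driven by a PMP22 intronic element, compound-treated 24 h at 37 °C. LiveBLAzer FRET B/G read: 460 nm normalized to potassium clavulanate vs DMSO; 535 nm FRET as viability; concentration-effect curves classified.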

Test [7] can be described thus: Primary qHTS for inhibitors of SARS-S pseudo-typed particle cell entry (AID 1479145). For activity change, negative = inhibition: % is set by controls: 0 for no effect and ±100 for the full control effect. Note: nearly all actives have a fitted effect of over 45% in size. Note: potency is the fitted concentration of half-maximal effect.
The nature of test [8]: Primary qHTS for inhibitors of MERS-S pseudo-typed particle cell entry (AID 1479149). Note: % is set by controls: 0 for no effect and ±100 for the full control effect; nearly all actives have a fitted effect of over 60% in size.
Test [9] is described as follows: Primary qHTS for Vero E6 cytotoxicity: counterscreen for inhibitors of SARS-S pseudo-typed particle cell entry (AID 1479150). The note with it: outcome: dose series up to 57.1 µM unless noted.
Test [10] is described as follows: qHTS profiling of the MIPE4 collection as inhibitors of Plasmodium falciparum (DD2) proliferation (Rep 2) (AID 743346; call rule not given here). The note with it: P. falciparum Dd2 in erythrocytes, SYBR Green DNA, 72 h; at 28.5 µM (top of the series) unless noted. In a few lines: (§1)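 Erythrocytes infected with P. falciparum (0.3% parasitemia, 2.5% hematocrit) incubated with compounds 72 h at 37 C, 5% CO2. Lysis with saponin/Triton buffer containing SYBR Green I, overnight at room temperature in the dark; DNA fluorescence (485/535 nm) normalised to 0.29 uM artemisinin and DMSO.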

A short description of test [11]: qHTS profiling of the MIPE4 collection as inhibitors of Plasmodium falciparum (HB3) proliferation (AID 743347; call rule not given here;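 note: plate controls were DMSO vehicle wells for no effect and artemisinin wells for full effect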). The following applies: P. falciparum HB3 in erythrocytes, SYBR Green DNA, 72 h; at 28.5 µM (top of the series) unless noted. In a few lines: as §1
Test [12] has as its target Nucleoprotein (Lymphocytic choriomeningitis virus (strain Armstrong)) (UniProt P09992). Put plainly: qHTS for Inhibitors of the Functional Ribonucleoprotein Complex (vRNP) of Lymphocytic Choriomeningitis Arenaviruses (LCMV): LCMV Primary Screen - GLuc reporter signal (AID 1347086). Note: % is set by controls: 0 for no effect and ±100 for the full control effect; nearly all actives have a fitted effect of over 70% in size.
Test [13] can be described thus: Cytotoxicity counterscreen for inhibitors of SARS-CoV-2 cell entry (AID 1645845). Note: nearly all actives have a fitted effect of over 50% in size. In a few lines: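 HEK293-ACE2 cells (Expi293F stably expressing human ACE2) seeded overnight, then compound for 1 h plus 48 h at 37C. Viability as ATP content by luminescence; normalized to wells with cells and media-only wells.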
On the technique in general: The purpose of a counterscreen is to sort out artefacts and off-target activity.

For test [14], the target named is Alpha-galactosidase (Coffea arabica) (UniProt Q42656). Put plainly: Counterscreen for Glucocerebrosidase Inhibitors: qHTS Assay for Coffee Bean alpha-Galactosidase at pH 4.5 (AID 957; active = well fitted curve in the direction sought with a large enough effect; an effect the other way counts as inactive or inconclusive;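 note: plate controls were enzyme alone for no effect and no enzyme for full effect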). In a few lines:
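Green coffee bean enzyme (2 nM final) was incubated with compounds (0.7 nM to 77 uM) and 4-methylumbelliferyl alpha-D-galactopyranoside (80 uM final) in 50 mM citric acid, 0.005% Tween-20, pH 4.5, 20 min at room temperature; AC50 from Hill fits.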

Test [15] shares this target. In words: Counterscreen for Glucocerebrosidase Inhibitors: qHTS Assay for Coffee Bean alpha-Galactosidase at pH 5.9 (AID 998; active = well fitted curve in the direction sought with a large enough effect; an effect the other way counts as inactive or inconclusive;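 note: plate controls were uninhibited enzyme for no effect and no-enzyme basal signal for full effect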). In a few lines: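 Green coffee bean enzyme (2 nM) with 4-methylumbelliferyl alpha-D-galactopyranoside (80 uM) in 50 mM citric acid, 0.005% Tween-20, pH 5.9, 20 min at room temperature; compounds 0.7 nM–77 uM. Stopped at pH 10, fluorescence Ex365/Em440; Hill-fit AC50.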

The nature of test [16]: Primary qHTS for Huh7 cytotoxicity: counterscreen for inhibitors of MERS-S pseudotyped particle cell entry (AID 1479147). The note with it: outcome: dose series up to 57.1 µM unless noted.
The nature of test [17]: Confirmatory qHTS for VERO E6 Cytotoxicity Assay: Counterscreen for SARS-CoV-2 CPE Assay (AID 1508605). Note: nearly all actives have a fitted effect of over 60% in size. Note: potency is the fitted concentration of half-maximal effect.
Test [18] in a line: Confirmatory qHTS for activators (rescue) of SARS-CoV-2 Cytopathic Effect (CPE) (AID 1508606). Note: potency is the fitted concentration of half-maximal effect; nearly all actives have a fitted effect of over 70% in size.
The nature of test [19]: Confirmatory qHTS to identify inhibitors of SARS-CoV-2 cell entry (AID 1645844). Note: % is set by controls: 0 for no effect and ±100 for the full control effect; nearly all actives have a fitted effect of over 45% in size. In a few lines: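 HEK293-ACE2 cells were pretreated 1 h with compound, then infected with MLV-based pseudoparticles bearing C-terminally truncated Wuhan-Hu-1 spike for 48 h at 37C; luciferase luminescence normalized to spike PP and bald PP wells.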

“And” between values parts separate entries of the source, which are not always exact repeats. Equal values may be shown once. Records with an inconclusive call do not appear. The source made the active and inactive calls. Unless noted, calls come from the whole dose curve.

Sequence of Nucleoprotein (Lymphocytic choriomeningitis virus (strain Armstrong)) (P09992 whole entry, looked up): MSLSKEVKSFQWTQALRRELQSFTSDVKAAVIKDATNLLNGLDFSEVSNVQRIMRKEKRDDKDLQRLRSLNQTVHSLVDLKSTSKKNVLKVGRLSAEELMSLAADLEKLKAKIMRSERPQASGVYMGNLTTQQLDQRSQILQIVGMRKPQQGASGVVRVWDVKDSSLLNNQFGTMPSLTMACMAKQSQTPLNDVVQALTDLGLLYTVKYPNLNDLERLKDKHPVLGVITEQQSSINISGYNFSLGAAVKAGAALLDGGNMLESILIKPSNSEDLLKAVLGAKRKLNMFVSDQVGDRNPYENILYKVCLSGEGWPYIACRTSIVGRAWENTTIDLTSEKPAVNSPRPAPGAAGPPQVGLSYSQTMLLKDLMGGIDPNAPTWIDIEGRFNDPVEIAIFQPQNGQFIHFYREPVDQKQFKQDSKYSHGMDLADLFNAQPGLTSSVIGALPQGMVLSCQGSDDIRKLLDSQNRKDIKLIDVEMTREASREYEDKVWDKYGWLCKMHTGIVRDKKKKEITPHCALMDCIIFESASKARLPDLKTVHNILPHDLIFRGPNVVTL
Sequence of Alpha-galactosidase (Coffea arabica) (Q42656 whole entry, looked up): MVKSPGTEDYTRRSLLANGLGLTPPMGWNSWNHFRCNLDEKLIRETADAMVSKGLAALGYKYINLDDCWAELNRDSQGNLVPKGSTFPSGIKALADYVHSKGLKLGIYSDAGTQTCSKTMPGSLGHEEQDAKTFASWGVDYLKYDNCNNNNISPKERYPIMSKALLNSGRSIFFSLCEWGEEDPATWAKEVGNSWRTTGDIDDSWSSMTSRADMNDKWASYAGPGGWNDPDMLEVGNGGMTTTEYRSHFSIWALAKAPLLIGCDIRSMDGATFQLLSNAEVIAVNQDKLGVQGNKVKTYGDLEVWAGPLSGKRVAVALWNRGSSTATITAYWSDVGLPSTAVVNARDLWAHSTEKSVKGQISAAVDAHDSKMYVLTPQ
Sequence of Ubiquitin carboxyl-terminal hydrolase 1 (Homo sapiens) (O94782 whole entry, looked up): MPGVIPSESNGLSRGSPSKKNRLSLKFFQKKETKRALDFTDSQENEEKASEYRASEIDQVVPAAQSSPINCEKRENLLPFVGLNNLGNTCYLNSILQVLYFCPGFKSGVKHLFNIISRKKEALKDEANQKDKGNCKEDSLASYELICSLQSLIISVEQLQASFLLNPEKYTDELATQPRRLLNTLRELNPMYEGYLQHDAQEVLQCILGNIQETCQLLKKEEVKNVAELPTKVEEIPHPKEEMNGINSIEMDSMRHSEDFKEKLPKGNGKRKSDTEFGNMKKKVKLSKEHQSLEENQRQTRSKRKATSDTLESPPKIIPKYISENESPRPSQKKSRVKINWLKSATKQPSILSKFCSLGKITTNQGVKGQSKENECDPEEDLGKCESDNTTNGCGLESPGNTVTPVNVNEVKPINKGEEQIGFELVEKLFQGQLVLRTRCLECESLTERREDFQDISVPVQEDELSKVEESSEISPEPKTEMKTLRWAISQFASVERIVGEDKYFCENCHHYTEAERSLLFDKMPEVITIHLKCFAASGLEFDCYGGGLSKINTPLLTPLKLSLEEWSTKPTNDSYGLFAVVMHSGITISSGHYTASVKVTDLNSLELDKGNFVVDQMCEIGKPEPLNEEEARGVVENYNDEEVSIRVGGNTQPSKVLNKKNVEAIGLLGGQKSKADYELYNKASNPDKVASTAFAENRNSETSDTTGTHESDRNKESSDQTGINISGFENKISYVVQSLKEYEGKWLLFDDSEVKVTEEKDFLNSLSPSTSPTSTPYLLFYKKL

As to `CCS(=O)(=O)Nc1ccc2[nH]c(O)c(C(=Nc3ccc(CN4CCCCC4)cc3)c3ccccc3)c2c1`, the Potency in test [1] was 9.68 µM (active); in test [2], 2.17 µM (active); in [3], 0.968 µM (active); in test [4] it was 2.82 µM (active).
As for `COc1cccc2c1C(=O)c1c(O)c3c(c(O)c1C2=O)C[C@@](O)(C(=O)CO)C[C@@H]3O[C@H]1C[C@H](N)[C@H](OC2CCCCO2)[C@H](C)O1` (stereo not given in full), the Potency was 44.7 µM (active) in [5]; 5.62 µM (active) in test [6]; 6.11 µM (active) in [2]; 6.85 µM (active) in test [3]; 7.94 µM (active) in test [7]. The Potency result in test [1] and in test [8] was “inactive” in each case. For the same molecule, the molecule was classed as inactive in test [9]. For the same molecule, the activity change, negative = inhibition in test [4] was -97.2% and -91.8%.
For `CC=C1C2C=C(C)CC1(N)c1ccc(=O)[nH]c1C2` (stereo not given), the parasite growth, % of control (lower = inhibition) in test [10] is 79.2%. The molecule further returned a growth, % of control in [11] of 103%. The Potency result in test [1], in test [2], in [3] and in test [12] was “inactive” in each case.
As for `CCOC(=O)C1=C(C)NC2=C(C(=O)CC(C)(C)C2)C1c1ccc(-c2ccccc2)cc1` (stereo not given), the Potency entry in test [1], in test [2], in test [3] and in [13] was “inactive” each time.
With `N#Cc1cc(NC(=O)Nc2nnc(-c3ccncc3)s2)ccc1-c1cn[nH]c1`, the Potency entry in test [1], in [2], in test [13] and in test [4] was “inactive” in each case. In addition, the Potency in test [3] is 6.85 µM (active).
As for `Nc1ncnc2c1ncn2C1CCCC1`, the result in test [14] and in test [15] was inactive. Besides, the Potency entry in [1], in test [2], in test [3] and in [12] was “inactive” each time.
On to `COC(=O)[C@H]1[C@H]2C[C@@H]3c4[nH]c5ccccc5c4CCN3C[C@H]2C[C@@H](OC(=O)c2cc(OC)c(OC)c(OC)c2)[C@@H]1OC`, for which the Potency entry in test [1], in [2], in test [3], in [7], in [17] and in [19] was “inactive” each time. Also, the Potency entry in test [13] was “inactive”. The molecule was classed as inactive in test [16] and in [9]. In addition, the Potency in test [18] was 11.2 µM (active).
Turning to `Cc1c(CCOc2ccc(C(=O)O)cc2)c2cc(Cl)ccc2n1C(c1ccccc1)c1ccccc1`, the Potency entry in test [1], in test [2], in test [3] and in test [13] was “inactive” in each case. In addition, the Potency in [17] was 12.6 µM (active). In addition, in test [4], the activity change, negative = inhibition was -34.5%.
